Results published in PubChem BioAssay AID1259240 (Keith Lab, Institute of Cancer Science, University of …, 2017).
Active and inactive are the calls of the source. No stated cut-off is given here; in the data, active means fold change mostly below about -2 (no sharp cut-off); inactive means mostly above about -1.8.

Test: TERT promoter activity modulators, primary screen, cell-based, luciferase reporter, human (AID 1259240)
Conditions: A2780 TERT promoter luciferase reporter, 16 h; at 20 µM, fold versus average of vehicle-only wells

Row | Structure (SMILES) | fold change | outcome
1 | CCN(CC)C(=O)c1sc(N2C(=O)Nc3ccccc3N2O)c(C(=O)OC)c1C | 1.14 (inactive) | 
2 | CC(NC(=O)c1cnn2c(C(F)F)cc(-c3ccccc3)nc12)c1ccccc1 (stereo not given) | -1.39 (inactive) | 
3 | O=C(O)COc1ccc(/C=C2/NC(=O)N(c3ccccc3)C2=O)cc1 | -1.53 (inactive) | 
4 | C=CCOc1ccc(-c2nc3s/c(=C\c4cccc(OC(C)=O)c4)c(=O)n3n2)cc1 | 1.2 (inactive) | 
5 | COC(=O)CN1C(=O)CN(c2nc(C)cc(C)n2)C1=O | -1.08 (inactive) | 
6 | COc1cc2nc(CN3C(=O)c4ccccc4C3=O)oc(=O)c2cc1OC | -2.87 (active) | 
7 | Cn1c(=O)c(=O)n(C)c2cc(S(=O)(=O)N3CCCC3C(=O)Nc3nccs3)ccc21 (stereo not given) | 1.15 (inactive) | 
8 | NCCn1c(-c2cccnc2)n[nH]c1=S | -1.19 (inactive) | 
9 | CCCCN(C)C(=O)Cn1ncc2c3ccccc3n(C)c2c1=O | 1.16 (inactive) | 
10 | CCOC(=O)C1CCN(c2c(NCCN(C)C)c(=O)c2=O)CC1 | 1.32 (inactive) | 
11 | CCOC(=O)N1CCN(c2c(NC3CCCC(C)C3C)c(=O)c2=O)CC1 (stereo not given) | 1.1 (inactive) | 
12 | CCOC(=O)Cn1c(=O)oc2cc(S(=O)(=O)N3CCCC3)ccc21 | -1.16 (inactive) | 
13 | Cc1nn2c3cc(N4CCOCC4)ccc3nc2c2ccccc12 | -2.16 (active) | 
14 | CCCn1c(NCc2cccs2)nc2ccccc21 | 1.22 (inactive) | 
15 | CCOC(=O)c1nn(-c2ccc(Cl)cc2)c(=O)c2c(NC(=O)C3CC3)scc12 | -1.1 (inactive) | 
16 | CCOC(=O)N1CCN(c2c(N(CC)CCN(C)C)c(=O)c2=O)CC1 | -1.33 (inactive) | 
17 | COc1ccc(-c2c(C)oc3c(CN4CCN(C)CC4)c(O)ccc3c2=O)cc1OC | 1.39 (inactive) | 
18 | O=C(NCCCN1CCCC1)c1ccc2nc(N3CCOCC3)sc2c1 | -1.09 (inactive) | 
19 | O=C(Nc1cccnc1)c1ccc2c(c1)C1C3CCC(C3)C1C(c1ccccc1)N2 (stereo not given) | -1.08 (inactive) | 
20 | CN(C)c1ccc(/C=C2/SC(=S)NC2=O)cc1 | -4.47 (active) | 

Row | Structure (SMILES) | fold change | outcome
21 | COc1ccc2[nH]cc(S(=O)(=O)c3ccc(C)cc3)c(=O)c2c1 | 1.08 (inactive) | 
22 | Cc1cccc2nc(COc3ccc(Cl)cc3)cn12 | -4.52 (active) | 
23 | Cc1c(NC(=O)Nc2cccc(C#N)c2)c(=O)n(-c2ccccc2)n1C | -1.39 (inactive) | 
24 | CCn1ncc(CNC(=O)c2cnn3c(C(F)F)cc(-c4ccc(C)cc4)nc23)c1C | 1.02 (inactive) | 
25 | CCN(CC)C(=O)C1=C(C)Nc2nc3ccccc3n2C1c1ccncc1 (stereo not given) | -1.02 (inactive) | 
26 | Cc1nn(-c2cc(N3CCCCC3)ccc2N)c(=O)c2ccccc12 | -1.45 (inactive) | 
27 | Cc1ccc(C(C)C)cc1OCC(O)Cn1cnc2ccccc21 (stereo not given) | -1.17 (inactive) | 
28 | CCOC(=O)C1CCCN(c2c(NC3CCN(C(=O)OCC)CC3)c(=O)c2=O)C1 (stereo not given) | 1.19 (inactive) | 
29 | CCOC(=O)c1c(C=O)c2ccccc2n1C | 1.15 (inactive) | 
30 | Cn1c(C(=O)NCCN2CCOCC2)cc2c(=O)[nH]c3ccccc3c21 | 1.17 (inactive) | 
31 | CCC(Sc1nnc(-c2c[nH]c3ccccc23)n1CCOC)C(=O)OC (stereo not given) |  | inactive
32 | O=C(c1ccc(CSCc2ccccc2F)o1)N1CCN(c2ccc(N3CCOCC3)nn2)CC1 | 1.7 (inactive) | 
33 | C=CCN1C(=O)/C(=c2\sc3nc(-c4ccccc4OC)nn3c2=O)c2cc(Br)ccc21 | 1.17 (inactive) | 
34 | CCCN(CCC)CCCNc1ccc2nncn2n1 | 1 (inactive) | 
35 | O=C(O)c1cc(S(=O)(=O)O)cc(Nc2c3ccccc3nc3ccccc23)c1O | -1.04 (inactive) | 
36 | Cc1ccn2c(NC(=O)CC(C)C)c(-c3ccc(F)cc3)nc2c1 | -2.38 (active) | 
37 | CCOC(=O)C1CCN(c2c(N3CCC(C(=O)OCC)CC3)c(=O)c2=O)CC1 | 1.06 (inactive) | 
38 | O=C(NCc1ccc(Cl)cc1)Nc1ccc2snnc2c1 | -1.36 (inactive) | 
39 | Cc1cc(Cl)ccc1OCc1nc(-c2ccc(-n3cccc3)cc2)no1 | -1.5 (inactive) | 
40 | O=C(CC(=O)Nc1ccc(F)cc1F)Nc1ccc2nc3n(c(=O)c2c1)CCCCC3 | -1.32 (inactive) | 
